In PubChem BioAssay:

System: not listed separately
Experiment: binders of probe aHhip on microarray, primary screen, stem cell growth factor project, biochemical, small-molecule microarray, fluorescence 635/667 (AID 1087);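 also: score merges spot fluorescence at 667nm with spot signal to noise ratio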
Conditions: higher = more signal

| SMILES | composite z-score |
| --- | --- |
| CCOC(=O)C[C@H]1[C@H](OC(=O)c2cc3ccccc3oc2=O)[C@@H](NC(=O)c2ccc(-c3ccccc3)cc2)c2cc(OCCCO)ccc2N1C(=O)c1ccccc1 | 0.102 |
| COC(=O)[C@@]1(Cc2ccc(OC)cc2)[C@H]2c3cc(C(=O)N(C)C)n(C[C@H](O)CO)c3C[C@H]2CN1C(=O)c1ccccc1 | 0.284 |
| CC(C)[Si](C#C[Si](C(C)C)(C(C)C)C(C)C)(O[C@H](C)c1cn([C@H](CO)Cc2ccccc2)nn1)C(C)C | -0.111 |
| CCOC(=O)C1=CC[C@@H](c2ccccc2C(F)(F)F)N(S(=O)(=O)c2ccc(C)cc2)[C@H]1c1ccc(C#N)cc1 | -0.0024 |
| C[N+](C)(C)CCCC[C@@H]1NC(=O)[C@H]2C[C@@H](C(=O)NCCCCCCN)[C@@H](c3ccc(O)cc3)N2C1=O | 0.373 |
| CC(C)N1CC=CC23O[C@@H]4C=CCOC(=O)[C@@H]4[C@H]2C(=O)N(CCCO)[C@@H]3C1=O (stereo partly specified) | -0.16 |

System: PRMT1 (protein arginine N-methyltransferase 1)
Experiment: PRMT1 binders on small-molecule microarrays, primary screen, biochemical, small-molecule microarray, 635 nm fluorescence (AID 1088);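 also: binding of Prmt1 protein to compounds spotted on small-molecule microarray slides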
Conditions: small-molecule microarray binding, higher = more signal

| SMILES | composite z-score |
| --- | --- |
| COC(=O)C(CC#Cc1ccc2c(c1)[C@]1(C(=O)N2)[C@H](C(=O)N2CCN(c3ncccn3)CC2)[C@H]2C(=O)O[C@H](c3ccccc3)[C@H](c3ccccc3)N2[C@@H]1c1ccc(OCCO)cc1)C(=O)OC | 1.53 |
| COCCOC(=O)N1C(=O)[C@@]2(c3cc(C#CC4=CCCCC4)ccc31)[C@H](c1ccccc1OCCO)N1[C@H](c3ccccc3)[C@H](c3ccccc3)OC(=O)[C@H]1[C@@H]2C(=O)N1CCCCCCC1 | 1.57 |
| CCOC(=O)C[C@H]1[C@H](OC(=O)c2ccc(C(=O)c3ccccc3)cc2)[C@@H](NC(=O)Cc2ccc(OC)cc2)c2cc(OCCCO)ccc2N1C(=O)c1ccccc1 | 0.139 |
| C=CC[C@@]1(C(=O)N2CCOCC2)N=C(c2ccc(OCCCO)cc2)O[C@@H]1c1ccccc1CN=[N+]=[N-] | 1.56 |
| NC(=O)NCC#Cc1ccc2c(c1)[C@]1(C(=O)N2)[C@H](C(=O)NC[C@H](O)c2ccccc2)[C@H]2C(=O)O[C@H](c3ccccc3)[C@H](c3ccccc3)N2[C@@H]1c1ccc(OCCO)cc1 | 0.889 |
| C=C(COC)/C(=C/C[C@H](OC(=O)c1ccncc1)c1ccccc1OCCO)c1cnc2ccccc2c1 | 1.54 |
| [N-]=[N+]=Nc1ccccc1C[C@]1(C(N)=O)N=C(c2ccc(OCCCO)cc2)O[C@H]1c1ccccc1N=[N+]=[N-] | 1.55 |
| CN1C(=O)C2C=CC(C(O)c3ccccn3)N(N(c3ccccc3)c3ccccc3)C2C1=O (stereo unspecified) | 0.412 |
| NCCCCCCNC(=O)[C@@H]1C[C@@H]2C(=O)N[C@@H](CCCCN)C(=O)N2[C@@H]1c1cccc(OCCO)c1 | 1.28 |
| O=C1N(Cc2ccccc2)c2ccccc2[C@@H]2OC(c3ccc(OCCCO)cc3)=N[C@]12Cc1ccccc1 | 1.38 |
| CCCCCCCCCCC(O)C1C=CC2C(=O)N(C)C(=O)C2N1NC(=O)OC(C)(C)C (stereo unspecified) | 0.76 |
| OCCCC1=CC(c2ccc(CN3CCCC3)cc2)N(Cc2sc3ccccc3c2Cl)CC1 (stereo unspecified) | 1.2 |
| [N-]=[N+]=Nc1ccccc1[C@@H]1OC(c2ccc(OCCCO)cc2)=N[C@]1(Cc1ccccc1)C(=O)NCC(O)CO (stereo partly specified) | 1.55 |
| C=CCC(OC(C)=O)[C@@H]1[C@@H](N(Cc2cc3ccccc3o2)C(=O)c2ccc(-c3ccccc3)cc2)c2cc(OCCCO)ccc2N1C(=O)c1ccc2ccccc2c1 (stereo partly specified) | 0.0279 |
| Cc1cc(C)c(C(O)C2C=CC3C(=O)N(c4ccccc4)C(=O)C3N2Nc2ccc(C(C)C)cc2)c(C)c1 (stereo unspecified) | 1.57 |
| COc1cc(OC)c(C(O)C2C=CC3C(=O)N(c4ccccc4)C(=O)C3N2Nc2ccccc2)cc1Br (stereo unspecified) | 1.2 |
| CO[C@H]1O[C@H](CO)[C@@H](OC(=O)Nc2ccccc2-c2ccccc2)[C@H](OC(=O)Nc2ccc3c(c2)OCO3)[C@H]1OC(=O)Nc1ccc2c(c1)OCO2 | 1.53 |
| CC1CC/C=C\[C@H]2OC34C=CCN(c5ccc(Cl)cc5)C(=O)[C@H]3N(CCCCCO)C(=O)[C@]4(C)C2C(=O)O1 (stereo partly specified) | -0.318 |

| SMILES | composite z-score |
| --- | --- |
| CC(C)N1C(=O)c2ccccc2[C@@H](C(=O)NC2CC2)[C@@H]1c1ccc(CO)cc1 | 0.672 |
| COCCCNC(=O)[C@@]1(Cc2ccccc2CN=[N+]=[N-])N=C(c2ccc(OCCCO)cc2)O[C@H]1c1ccccc1 | 1.54 |
| COc1ccc([Si](C)(C)[C@@H]2[C@@H](CCO)O[C@]3(C(=O)N(Cc4ccc(N5CCCCC5=O)cc4)c4ccccc43)[C@H]2C)cc1 | 1.53 |
| C=C(/C(=C/C[C@@H](OC(C)=O)c1cccc(OCCO)c1)c1cc(C(=O)OC)ccc1OC)C(C)C | 1.07 |
| C=C(COC)C(=O)CC[C@@H](OC(=O)c1cccnc1)c1ccc(OCCO)cc1 | 1.2 |
| CN(C)c1ccc(C(O)C2C=CC3C(=O)N(c4ccccc4)C(=O)C3N2Nc2ccc([N+](=O)[O-])cc2)cc1 (stereo unspecified) | 1.44 |
| C=C[C@@H](COC(C)=O)N(C(=O)OC(C)(C)C)S(=O)(=O)c1ccc(Br)cc1 | 0.832 |
| CCCC[C@@H](O)C1=C(COc2ccccc2)C[C@H]2C(=O)N(C)C(=O)[C@H]2[C@H]1CO | 0.129 |
| COC(=O)c1ccc([C@H](NC(=O)c2ccco2)[C@]2(C)C[C@H]2C2CCCCC2)cc1 | -1.67 |
| COc1ccc(CN(C2=CC[C@@]3(C(N)=O)C(=O)C(Cl)=C(Cl)C(=O)[C@@]3(C#N)C2)S(=O)(=O)c2ccc(Br)cc2)cc1 | -0.196 |
| COC(=O)c1cn(C[C@@H](Cc2ccccc2)NC(=O)N[C@H](CO)CCc2oc(C(C)=O)c(C(=O)OC)c2C(=O)OC)nn1 | 0.999 |
| CCOC(=O)C[C@H]1[C@H](OC(=O)c2cc3ccccc3oc2=O)[C@@H](NC(=O)c2ccc(-c3ccccc3)cc2)c2cc(OCCCO)ccc2N1C(=O)c1ccccc1 | 1.02 |
| COC(=O)[C@@]1(Cc2ccc(OC)cc2)[C@H]2c3cc(C(=O)N(C)C)n(C[C@H](O)CO)c3C[C@H]2CN1C(=O)c1ccccc1 | 0.0724 |
| CC(C)[Si](C#C[Si](C(C)C)(C(C)C)C(C)C)(O[C@H](C)c1cn([C@H](CO)Cc2ccccc2)nn1)C(C)C | 0.857 |
| CCOC(=O)C1=CC[C@@H](c2ccccc2C(F)(F)F)N(S(=O)(=O)c2ccc(C)cc2)[C@H]1c1ccc(C#N)cc1 | 0.884 |
| C[N+](C)(C)CCCC[C@@H]1NC(=O)[C@H]2C[C@@H](C(=O)NCCCCCCN)[C@@H](c3ccc(O)cc3)N2C1=O | 1.26 |
| CC(C)N1CC=CC23O[C@@H]4C=CCOC(=O)[C@@H]4[C@H]2C(=O)N(CCCO)[C@@H]3C1=O (stereo partly specified) | 0.943 |
